Unmarked numbers belong to inactive results. Inconclusive results are not listed. The source made the active and inactive calls. Unless noted, the call rests on the fitted dose curve; in most records, active means well fitted curve in either direction with a large enough effect (not every such curve was filed as active); inconclusive means small, poorly fitted or top-dose-only effect, or another doubt; inactive means flat fitted curve, though single readings scatter.

The nature of assay [1]: Stat Signaling Pathway (AID 446).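 Further: ME-180 cervical cancer cells given 40 pM IL-6 alongside compound; SIE-controlled beta-lactamase reporter measured as 460/530 nm FRET emission ratio; on the % scale 0 is the no-effect control and ±100 the full control effect.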 The following applies: ME-180 SIE beta-lactamase reporter, IL-6 stimulated, 5 h; at 17.2 µM (top of the series) unless noted. A digest of the protocol: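 ME-180 cells carrying a SIE-driven beta-lactamase reporter are stimulated with 40 pM IL-6 for 5 h at 37C in the presence of compound. The 460/530 nm FRET substrate ratio is read after 2.5 h at RT. Data are normalised to 300 pM IL-6 and to 125 nM JAK inhibitor controls.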

Assay [2] has as its target Glucocorticoid receptor (Homo sapiens) (UniProt P04150). The experiment in a line: GR-GFP Redistribution (AID 450;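 active means compounds whose dose series gives a full or clear partial fitted curve of increased nuclear translocation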; further: potency means the concentration at half of the fitted maximal effect).
The nature of assay [3]: NFAT Signaling Pathway (AID 444).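 Further: carbachol stimulus at about its EC50 of 1 µM final; on the % scale 0 is the no-effect control and ±100 the full control effect.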 The note with it: Jurkat NFAT-bla M1, carbachol, beta-lactamase ratio, 5 h; at 17.2 µM (top of the series) unless noted. A digest of the protocol: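 Jurkat cells with NFAT-driven β-lactamase reporter and co-expressed M1 receptor, stimulated with carbachol (final 1 uM, ~EC50), compound titration, 5 h at 37 °C. CCF4 loaded 1 h at RT; 460/530 nm ratio gave %activity and AC50.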

Assay [4] is described as follows: qHTS Assay for Identification of Small Molecule Agonists for Hypoxia Response Element Signaling Pathway (AID 914; active means well fitted activation curve with a large enough effect in the signal ratio, with a control signal flat, not every such curve was filed as active; the % refers to the signal ratio; further: potency means the concentration at half of the fitted maximal effect). The following applies: ME-180 HRE-bla reporter, beta-lactamase ratio, CoCl2, 17 h; activation: hits give high values. A digest of the protocol: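 ME-180 cells carrying an HRE-driven beta-lactamase reporter were treated with compounds in a titration series plus an EC50 level of CoCl2 for 17 h at 37 degrees Celsius; CCF4 readout as the 460nm/530nm ratio gave AC50 values.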
Background: In qHTS, concentration-response curves come from the screen itself.

Chain of Glucocorticoid receptor (Homo sapiens) (P04150 whole entry, looked up): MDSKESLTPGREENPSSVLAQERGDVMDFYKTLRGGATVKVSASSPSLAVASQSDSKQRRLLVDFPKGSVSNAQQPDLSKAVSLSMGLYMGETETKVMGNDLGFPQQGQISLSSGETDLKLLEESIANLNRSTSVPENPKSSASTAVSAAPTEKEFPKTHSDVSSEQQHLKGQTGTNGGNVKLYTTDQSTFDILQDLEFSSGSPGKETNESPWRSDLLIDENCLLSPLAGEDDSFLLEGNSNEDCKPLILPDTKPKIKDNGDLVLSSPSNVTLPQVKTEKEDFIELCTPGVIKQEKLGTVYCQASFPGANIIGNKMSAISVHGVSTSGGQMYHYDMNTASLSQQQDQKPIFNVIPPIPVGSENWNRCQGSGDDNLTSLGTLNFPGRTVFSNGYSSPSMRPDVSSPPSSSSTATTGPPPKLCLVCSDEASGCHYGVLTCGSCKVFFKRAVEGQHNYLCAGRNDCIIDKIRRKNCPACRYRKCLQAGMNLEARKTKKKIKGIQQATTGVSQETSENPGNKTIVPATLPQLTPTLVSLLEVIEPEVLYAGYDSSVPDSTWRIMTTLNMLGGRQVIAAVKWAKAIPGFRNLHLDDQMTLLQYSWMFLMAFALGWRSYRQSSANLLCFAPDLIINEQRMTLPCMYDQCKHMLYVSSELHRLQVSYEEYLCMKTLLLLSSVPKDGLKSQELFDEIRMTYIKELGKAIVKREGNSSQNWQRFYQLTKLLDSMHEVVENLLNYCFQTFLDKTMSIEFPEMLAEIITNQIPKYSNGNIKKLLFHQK

As to `CCC(=O)Oc1ccc(/C(CC)=C(\CC)c2ccc(OC(=O)CC)cc2)cc1`, the activity, negative = inhibition in assay [1] was -21.2%. In addition, in assay [2], the Potency was more than 20.6 µM.

Turning to `CCCCNc1c(CN)cnc2cc(Cl)ccc12`, in assay [1], the activity, negative = inhibition was -10.8% [at 7.69 µM].

For `COc1ccc(C2C=C(c3ccc(C)cc3)Nc3ncnn32)cc1` (stereo not given), in assay [1], the activity, negative = inhibition was -14.5%. Moreover, in assay [2], the Potency is more than 20.6 µM.

For the compound `CC(C)Cc1nc(N2CCN(C(=O)c3ccco3)CC2)c(C#N)c2c1CCC2`, the activity, negative = inhibition in assay [1] is -7.73%. Moreover, in assay [2], the Potency is more than 20.6 µM.

For the compound `CN1Cc2c(N3CCOCC3)nc(SCc3ccccc3)c(C#N)c2CC1(C)C`, the activity, negative = inhibition in assay [1] was -1.83%. Further, the Potency in assay [2] is more than 20.6 µM.

On to `CCOC(=O)CC(=O)CSc1nc(N)c(C#N)c(-c2ccc(Cl)cc2)c1C#N`, for which the activity, negative = inhibition in assay [1] was -16.4%. Also, the Potency in assay [2] was more than 20.6 µM.

As for `Cc1c(C)c2cc(Cl)c(O)c(CN3CCN(C)CC3)c2oc1=O`, the activity, negative = inhibition in assay [1] is 11.1%. For the same compound, the Potency in assay [2] was more than 20.6 µM.

Regarding `CCOC(=O)c1[nH]c2cc3c(cc2c1NC(=O)CN1CCCCC1C)OCO3` (stereo not given), the activity, negative = inhibition in assay [1] was -10.3%. For the same compound, the Potency in assay [2] is more than 20.6 µM.

For `Cc1cc(N2C(=O)C(=O)/C(=C(/O)c3ccc(F)cc3)C2c2ccc(F)cc2)no1` (stereo not given), the activity, negative = inhibition in assay [1] was -24.4%. Besides, the Potency in assay [2] was more than 20.6 µM.

For the compound `Cc1cccc(C)c1OCC(=O)Nc1cccc(-c2nnc(-c3ccccc3)o2)c1`, the activity, negative = inhibition in assay [1] is -9.86%. Also, the Potency in assay [2] is more than 20.6 µM.

In the case of `CC1(C)CC(=O)C2=C(C1)Oc1nc3ccccc3cc1C2C(C#N)C#N` (stereo not given), the activity, negative = inhibition in assay [1] was -93% (active). The Potency in assay [2] was more than 20.6 µM.

Regarding `O=C(O)CCc1cc(I)c(Oc2ccc(O)c(I)c2)c(I)c1`, the activity, negative = inhibition in assay [1] is -5.45%. In assay [2], the Potency was more than 20.6 µM.

For the compound `COc1ccc(OC)c(NC(=O)CSC2=C(C#N)C(c3ccco3)C3=C(CCCC3=O)N2)c1` (stereo not given), in assay [1], the activity, negative = inhibition is -3.42%. Also, the Potency in assay [2] was more than 20.6 µM.

Consider `CCOC(=O)c1cc2c(=O)n3cccc(C)c3nc2n(C)c1=N`, for which, in assay [3], the activity change, negative = inhibition was -13%. For the same compound, the Potency in assay [2] is more than 20.6 µM; in assay [4] it was 6.31 µM (active).

For `Cc1cc(/C=c2/sc3nc4ccccc4n3c2=O)c(C)n1-c1ccccn1`, the activity, negative = inhibition in assay [1] is -5.6%. In addition, the Potency in assay [2] was more than 20.6 µM.

As to `COC(=O)c1ccccc1NC=C1C(=O)OC2(CCCCC2)OC1=O`, the activity, negative = inhibition in assay [1] is 2.6%. Moreover, the Potency in assay [2] is more than 20.6 µM.

For the compound `CCN1CCc2c(C#N)c(N3CCCCC3)nc(NCc3ccccc3)c2C1`, in assay [1], the activity, negative = inhibition was 5.55%. For the same compound, the Potency in assay [2] is more than 20.6 µM.

Take `N#CCSc1nc2c(c(=O)n1Cc1ccco1)C1(CCCC1)Cc1ccccc1-2`: the activity, negative = inhibition in assay [1] is -1.5%. Moreover, the Potency in assay [2] was more than 20.6 µM.

On to `Cc1cc(NCCNC2=CC(=O)CCC2)nc2ccccc12`, for which the activity, negative = inhibition in assay [1] was 4.57%. In addition, the Potency in assay [2] is more than 20.6 µM.

For the compound `O=C(c1ccccc1)C(CCC(CN1CCOCC1)C(=O)c1ccccc1)CN1CCOCC1` (stereo not given), the activity, negative = inhibition in assay [1] is -25.4%.

`N#Cc1ccc(-c2ccc(OCC(O)Cn3nnc4ccccc43)cc2)cc1` (stereo not given): the activity, negative = inhibition in assay [1] is -29.1%. Also, the Potency in assay [2] is more than 20.6 µM.

Consider `CSc1nc2[nH]c3c(c2c2ncnn12)CCCC3`, for which the activity, negative = inhibition in assay [1] is -26.5%. Besides, the Potency in assay [2] is more than 20.6 µM.

As for `COc1ccccc1N1C(=O)C2ON(c3ccccc3)C(c3ccc(N(C)C)cc3)C2C1=O` (stereo not given), in assay [1], the activity, negative = inhibition is -10.2%. The Potency in assay [2] was more than 20.6 µM.

The values above are taken from PubChem BioAssay (NCATS).
